Screen size: about 310,000 compounds; about 3,800 (1.2%) were called active. This is one part of a sample in which actives are shown more often than they occur.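 How the source made its calls: active means ratio B-score over 3 SD below the library mean, with starting fluorescence within 5 SD of its mean; inactive means the rest, inconclusive results apart.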

The record followed here is PubChem BioAssay AID488922 (Johns Hopkins Ion Channel Center, 2010).

For this assay, the target named is Potassium channel subfamily K member 9 (Homo sapiens) (UniProt Q9NPC2). The assay is described as follows: blockers of human TASK-3 (KCNK9) channel – HEK293 cells, thallium flux, primary screen (AID 488922).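 On B-score: negative B-score means less thallium flux so channel inhibition.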 The note with it: HEK293 KCNK9, FluxOR thallium flux fluorescence, at 10 µM; hits give low values.
Chain of Potassium channel subfamily K member 9 (Homo sapiens) (Q9NPC2 whole entry, looked up): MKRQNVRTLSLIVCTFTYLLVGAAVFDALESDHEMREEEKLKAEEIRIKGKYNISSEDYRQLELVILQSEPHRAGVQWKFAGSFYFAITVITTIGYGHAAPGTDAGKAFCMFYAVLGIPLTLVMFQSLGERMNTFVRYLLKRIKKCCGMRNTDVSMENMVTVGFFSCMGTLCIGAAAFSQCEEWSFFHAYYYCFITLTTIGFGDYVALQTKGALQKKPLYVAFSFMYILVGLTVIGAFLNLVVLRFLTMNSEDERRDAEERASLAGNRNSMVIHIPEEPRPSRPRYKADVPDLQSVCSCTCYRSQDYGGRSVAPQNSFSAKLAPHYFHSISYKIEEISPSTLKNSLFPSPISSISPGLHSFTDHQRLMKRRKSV
With `Cc1noc(C)c1/C=N/Nc1ccc2ccccc2n1`, the B-score result was “inactive”.

Regarding `COc1cccc(CNS(=O)(=O)c2ccc3c(c2)N(C(C)=O)CCS3)c1`, the B-score result is “inactive”.

Consider `COc1cccc(NC(=O)CN(C)CC(=O)Nc2ccc3c(c2)CCC3)c1`, for which the B-score result was “inactive”.

On to `Cc1ccc(-n2nc(-c3ccco3)cc2C(=O)NCc2cccnc2)cc1`, for which the B-score entry is “inactive”.

In the case of `CCn1ccnc1CNC(=O)CC1C(=O)NCCN1Cc1ccc(F)cc1Cl` (stereo not drawn), the B-score entry is “inactive”.

Regarding `O=C(c1cc2sccc2n1Cc1ccc(F)cc1)N1CCc2ccccc21`, the B-score result is “inactive”.

With `O=C1c2ccccc2C(=O)C1c1ccccc1F`, the B-score entry is “inactive”.

In the case of `O=C(COc1ccc(F)cc1)N(CC1=CCS(=O)(=O)C1)c1ccccc1`, the B-score entry was “inactive”.

With `COc1ccc(/C=C2\CCCC3C2=NN(C(=O)c2scnc2C)C3c2ccc(OC)cc2)cc1` (stereo not drawn), the B-score entry is “inactive”.

As to `CC1=C(C(=O)OCc2ccccc2)C(c2ccco2)n2ncnc2N1` (stereo not drawn), the B-score result was “inactive”.

With `O=C(Cc1ccc(F)cc1)N1CCN=C1SCc1cccc([N+](=O)[O-])c1`, the B-score result is “inactive”.

With `CC1=C(N2CCN(c3ncccn3)CC2)CCC1=O`, the B-score result is “inactive”.

On to `COc1ccccc1NC(=O)c1cc(Cl)nnc1Cl`, for which the B-score result is “inactive”.

`O=C(Cn1nnc(N2CCCCC2)n1)c1ccc(Cl)c(Cl)c1`: the B-score result was “inactive”.

Consider `C=CCNC(=O)COC(=O)c1ccccc1C(=O)N(C)C1CCCCC1`, for which the B-score is -6.84 (active).

In the case of `O=C(Nc1cc(C(F)(F)F)ccc1Cl)C(=O)N1CCCCC1`, the B-score entry was “inactive”.

Turning to `Cc1csc(/N=C/N(C)C)c1C#N`, the B-score entry is “inactive”.

As for `CC(C)C(c1nnnn1CCc1ccccc1)N1CCN(C(=O)c2ccco2)CC1` (stereo not drawn), the B-score entry was “inactive”.

For the molecule `Cc1cc(C=O)c(C)n1-c1ccc(NC2CCCCC2)c([N+](=O)[O-])c1`, the B-score is -24.9 (active).

For the molecule `COc1ccc(C2Nc3ccccc3C(=O)N2c2ccc(F)cc2)cc1Cn1nnc2ccccc21` (stereo not drawn), the B-score result is “inactive”.

On to `COc1cccc(-c2cnc(OC(C)(C)C)nc2OC(C)(C)C)c1`, for which the B-score is -8.72 (active).

Regarding `Cc1cc(CNCc2c(C(=O)N(C)Cc3ccccc3)nc3ccccn23)nn1C`, the B-score entry is “inactive”.

Turning to `Cc1ccc(C(=O)NC2CCN(C(=O)Nc3ccc(F)cc3)CC2)cc1`, the B-score entry is “inactive”.

As to `CN(Cc1ccccn1)Cc1nc(-c2ccc(Cl)cc2)no1`, the B-score result was “inactive”.

As for `CCOc1ccc(C(=O)CCN2CCOCC2)cc1`, the B-score entry is “inactive”.

Take `COc1ccccc1-c1nc(SC)n[nH]1`: the B-score result is “inactive”.

As for `CNC(=S)N/N=C/c1cn(Cc2ccc(C)cc2)c2ccccc12`, the B-score result is “inactive”.

In the case of `Cc1ccc(C2(C)NC(=O)N(CC(=O)Nc3ccccc3C(=O)N3CCCCC3)C2=O)cc1` (stereo not drawn), the B-score entry was “inactive”.

Consider `COc1ccc(S(=O)(=O)NCCc2c[nH]c3ccccc23)cc1OC`, for which the B-score entry was “inactive”.

On to `COc1cccc(-c2cc3nc4c(c(N5CCC6(CC5)OCCO6)n3n2)CCCC4)c1`, for which the B-score is -9.24 (active).

`COc1ccccc1/C=C/C(=O)NC1CC2CCC1C2` (stereo not drawn): the B-score entry was “inactive”.

Regarding `O=C(CN1C(=O)S/C(=C\c2ccccc2F)C1=O)NCCCn1ccnc1`, the B-score entry is “inactive”.

`O=C(c1ccc(Br)o1)N1CCN(CCOc2ccccc2)CC1`: the B-score entry was “inactive”.

On to `O=C1CCN(CCCc2ccccc2)CCN1CCO`, for which the B-score entry was “inactive”.

Consider `O=C(NCc1ccco1)c1ccc([N+](=O)[O-])cc1Cl`, for which the B-score result was “inactive”.

Take `CC(C)Cn1c(N)c(C(=O)COC(=O)CN2C(=O)C3CC=CCC3C2=O)c(=O)n(C)c1=O` (stereo not drawn): the B-score result was “inactive”.

Regarding `CSc1ccc(/C=C/C(=O)NC23CC4CC(CC(C4)C2)C3)cc1`, the B-score result is “inactive”.

As for `CNS(=O)(=O)c1cccc(C(=O)NCC2CCCCC2)c1`, the B-score result was “inactive”.

For `N#Cc1c(NCCO)ccc([N+](=O)[O-])c1NCCO`, the B-score result is “inactive”.

As to `CNC(=S)N1N=C(c2ccccc2)CC1c1ccc(Br)cc1` (stereo not drawn), the B-score entry was “inactive”.

Consider `O=C(NCc1ccccc1)c1onc(CSc2ccncc2)c1C(=O)NCc1ccccc1`, for which the B-score entry was “inactive”.

Turning to `CC[C@]1(c2ccccc2OC)C(=O)N(C(=O)OC)N1C(=O)OC`, the B-score entry is “inactive”.

As for `COCCNc1cc(-c2ccccc2)nc2cc(-c3cccc(F)c3)nn12`, the B-score was -9.68 (active).

For the molecule `Cc1ccc(CCNC(=O)c2ccc3nc4ccccc4c(=O)n3c2)cc1`, the B-score result is “inactive”.

As to `Cn1c(C(=O)OC(C(=O)NC2CCCCC2)c2ccccn2)cc2sccc21` (stereo not drawn), the B-score entry was “inactive”.

For `COc1cccc(-c2nn(C)c3sc(C(=O)N4CCN(c5ccccc5)CC4)cc23)c1`, the B-score is -9.93 (active).

For `O=C(Nc1ccccc1Cl)/C(Cl)=C(\Cl)S(=O)c1ccccc1` (stereo not drawn), the B-score is -6.6 (active).

Take `CC1Cc2ccccc2N1C(=O)c1cc2sccc2n1Cc1ccccc1` (stereo not drawn): the B-score result is “inactive”.

Take `CCNC(=O)CSc1nc(-c2ccccc2)cs1`: the B-score result was “inactive”.

In the case of `Cc1cccc2cc3c(N)c(C(=O)N4CCCc5ccccc54)sc3nc12`, the B-score was -6.79 (active).

Consider `COc1ccc(CNC(=O)C2CCCC2)cc1`, for which the B-score entry was “inactive”.

For `Cc1cccc(NC(=O)c2sc3nc(N4CCOCC4)c4c(c3c2N)CCCC4)c1`, the B-score result was “inactive”.

`COc1ccc(-n2ncc3c2CC(C)(C)CC3NC(=O)CCc2c(C)noc2C)cc1` (stereo not drawn): the B-score entry is “inactive”.

On to `O=C(COc1ccc(NC(=O)c2ccccc2[N+](=O)[O-])cc1)c1ccc(F)cc1`, for which the B-score result was “inactive”.

As to `C=CCn1c(SCC(=O)c2c(N)n(C)c(=O)n(C)c2=O)nc2sc(CC)cc2c1=O`, the B-score result is “inactive”.

For `CCOc1ncccc1C(=O)NCCc1ccc(OC)cc1`, the B-score result was “inactive”.

For the molecule `Cc1ccc(C(=O)Cc2nnc(C)s2)cc1`, the B-score entry was “inactive”.

On to `Cc1ccc(CN(Cc2cccnc2)C(=S)Nc2cccc(Cl)c2C)cc1`, for which the B-score was -6.65 (active).

Turning to `COc1ccc(COC(=O)NC(C(=O)O)c2ccccc2)cc1` (stereo not drawn), the B-score entry is “inactive”.

For the molecule `COc1ccc(Cl)cc1NC(=O)CCN1CCOCC1`, the B-score entry is “inactive”.

Regarding `O=C(Nc1ccccc1-c1ccccc1)c1ccccc1[N+](=O)[O-]`, the B-score entry is “inactive”.

In the case of `CC(C)OCCCNC(=O)c1ccc(C2SCC(=O)N2Cc2ccco2)cc1` (stereo not drawn), the B-score result was “inactive”.

As to `CN(CC(=O)Nc1ccc(S(=O)(=O)N2CCCC2)cc1)Cc1ccc(Cl)c(Cl)c1`, the B-score result was “inactive”.

Take `CNC1(c2nnnn2-c2c(C)cccc2C)CCOC(C)(C)C1` (stereo not drawn): the B-score result was “inactive”.

For the molecule `COc1ccc(OCC(=O)Nc2ccc(NC(=O)c3ccco3)c(C)c2)cc1`, the B-score entry was “inactive”.

For `COc1cccc(NC(=O)c2ccc(Cn3cc([N+](=O)[O-])cn3)o2)c1`, the B-score entry is “inactive”.

In the case of `COc1ccccc1-c1nnc(-c2ccc(F)cc2)o1`, the B-score entry is “inactive”.

Turning to `Cc1cccc(C)c1NC(=S)N(Cc1cccnc1)Cc1ccccc1Cl`, the B-score entry was “inactive”.

As to `Cc1ccc2nc(SCC(=O)N3CCN(c4ccccc4)CC3)nc(=O)n2c1`, the B-score entry is “inactive”.

With `O=C(NNc1c2ccccc2nc2ccccc12)c1cc2ccccc2cc1O`, the B-score was -7.49 (active).

`COC(=O)c1noc(C)c1-c1ccnn1C(=O)c1ccc(Cl)cc1`: the B-score result was “inactive”.

As for `CC(C)CCNC(=O)C(C)N(C(=O)Cn1nnc(-c2ccc(F)cc2)n1)C1CCCC1` (stereo not drawn), the B-score is -8.61 (active).

For `COc1ccccc1N1CCN(c2ccc([N+](=O)[O-])nc2)CC1`, the B-score entry is “inactive”.

On to `COc1ccccc1N1CCN(C(=O)c2cc3c(-c4ccc(Cl)cc4)nn(C)c3s2)CC1`, for which the B-score is -13.6 (active).

For `COc1cc(NC(=O)Nc2ccc(C)cc2)cc([N+](=O)[O-])c1`, the B-score entry is “inactive”.

Consider `Cc1cc(Cl)ccc1C(=O)C1CCCN(C(=O)CCN2CCCO2)C1` (stereo not drawn), for which the B-score result is “inactive”.

Regarding `COc1ccc(-c2cnc(SCCNC(=O)c3ccc4c(c3)OCO4)[nH]2)cc1`, the B-score result was “inactive”.

In the case of `O=C(Nc1ccccc1)N1CCN(C(=O)Nc2ccccc2)CC1`, the B-score entry was “inactive”.

In the case of `O=C(CN1C(=O)c2ccccc2C1=O)NCc1ccc(C(=O)O)cc1`, the B-score result was “inactive”.

For `COCCN(Cc1nc(-c2ccc(C(F)(F)F)cc2)no1)C(C)C`, the B-score entry is “inactive”.

In the case of `Cc1ccc(NC(=O)NC(=O)c2ccccc2)cc1F`, the B-score result was “inactive”.

On to `CCOc1ccc(C2c3[nH]c4ccccc4c3CCN2Cc2cn(CC)nc2C)cc1` (stereo not drawn), for which the B-score entry was “inactive”.

For the molecule `Cc1nn(C)c(C)c1C(C)NC(=O)c1ccc(OC2CCN(Cc3ccccn3)CC2)cc1` (stereo not drawn), the B-score entry is “inactive”.

For the molecule `Cc1ccc(C(=O)N(CC(=O)NC2CCCC2)c2ccc(F)cc2)s1`, the B-score entry is “inactive”.

Take `c1ccc(-c2nc(NCc3ccco3)c3ccccc3n2)cc1`: the B-score is -6.58 (active).

Consider `COc1ccccc1OCC(=O)O/N=C(\N)c1ccccn1`, for which the B-score entry was “inactive”.

`CC(OC(=O)c1ccccc1OCc1ccc(Cl)cc1)C(N)=O` (stereo not drawn): the B-score entry is “inactive”.

`O=C(C[C@H]1C(=O)N(c2ccc(F)c(F)c2)C[C@@H]1Cc1ccccc1)Nc1ccccc1`: the B-score was -12.2 (active).

Regarding `O=C(Nc1ccc(Cl)cc1)C1c2cccc[n+]2CC(=O)N1Cc1ccc2c(c1)OCO2` (stereo not drawn), the B-score result was “inactive”.

Consider `CCN(CC)CC1(O)CCN(C(=O)c2ccc(Cl)c(Cl)c2)CC1`, for which the B-score result was “inactive”.

Take `CCCC1=Nc2cc(C(=O)NCc3ccco3)ccc2Sc2ccccc21`: the B-score is -8.7 (active).

For `CCCCCCCC(=O)NC(Nc1ccccc1OC)C(Cl)(Cl)Cl` (stereo not drawn), the B-score result is “inactive”.

In the case of `O=C(CCl)NNc1nc(-c2ccccc2)c2cc(Cl)ccc2n1`, the B-score result was “inactive”.

Take `CCCCCCOC(=O)NCC(O)c1ccccc1` (stereo not drawn): the B-score result is “inactive”.

On to `COc1ccc(C(=O)Nc2ccccc2C(=O)N/N=C/c2ccc(O)c(OC)c2)cc1`, for which the B-score is -10.2 (active).

In the case of `Cc1ccnc(NC(=O)Cn2ccc([N+](=O)[O-])n2)c1`, the B-score result is “inactive”.

Turning to `CN(C(=O)CSc1nc(C2CC2)nc2ccccc12)c1nc(-c2ccccc2)cs1`, the B-score result is “inactive”.

With `FC(F)(F)c1cc(-c2ccco2)nc(NCc2ccc(Cl)cc2)n1`, the B-score was -8.22 (active).

`Cc1cccc(N2CCN(C(c3ccc(N(C)C)cc3)c3nnnn3C(C)(C)C)CC2)c1C` (stereo not drawn): the B-score was -7.3 (active).

Take `COc1ccc(C2=NN(c3ccccc3)C(c3cccs3)C2)cc1` (stereo not drawn): the B-score result was “inactive”.

Turning to `CC(C)CNC(=O)C(=O)NCC(c1ccc2c(c1)OCO2)N1CCOCC1` (stereo not drawn), the B-score entry was “inactive”.

For `CC(=O)Nc1ccc(S(=O)(=O)NNC(=O)CCc2ccccc2)cc1`, the B-score result was “inactive”.

Regarding `CN(c1ccccc1)S(=O)(=O)c1cccc(NC(=O)Cc2c(F)cccc2Cl)c1`, the B-score was -15.5 (active).
